Assay results published in PubChem BioAssay (Tox21).
“And” between values parts separate entries of the source, which are not always exact repeats. Equal values may be shown once. Unmarked numbers belong to inactive results. A call without a number means that no potency is given here. The source made the active and inactive calls. Unless noted, the call rests on the fitted dose curve; in most records, active means well fitted curve in the direction sought with a large enough effect in the repeat runs; inconclusive means weak or mixed curves; inactive means no such curve, though single readings can be large; an effect the other way counts as inactive or inconclusive.

Legend:
[1] = qHTS assay to identify small molecule antagonists of the thyroid receptor (TR) signaling pathway (AID 743065); further: nearly all actives have a fitted effect of over 55% in size
Outline: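 GH3.TRE-Luc rat pituitary cells carrying two TR response elements driving luciferase were plated for 4 h, given compound plus 1 nM T3 (final), and incubated 23.5 h at 37 C. ONE-Glo luminescence measured reporter inhibition; CellTiter-Fluor fluorescence tracked cytotoxicity.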

[2] = target: Estrogen receptor (Homo sapiens) (UniProt P03372); test: qHTS assay to identify small molecule agonists of the estrogen receptor alpha (ER-alpha) signaling pathway (AID 743075; calls by dose curve;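 further: HEK293 GripTite cells with ER-alpha and UAS-driven beta-lactamase reporter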)
[3] = test system: thyroid hormone receptor (rat, GH3 cells); test: qHTS assay to identify small molecule agonists of the thyroid receptor (TR) signaling pathway (AID 743066; calls by dose curve)
[4] = target: Estrogen receptor (Homo sapiens) (UniProt P03372); test: qHTS assay to identify small molecule antagonists of the estrogen receptor alpha (ER-alpha) signaling pathway (AID 743069; active means well fitted curve in the direction sought with a large enough effect in the signal ratio in the repeat runs, not every such curve was filed as active; inconclusive means weak or mixed curves, or effect the other way; inactive means no such curve, though single readings can be large or run the other way; the % refers to the signal ratio)
Outline: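 Estradiol-stimulated ER-alpha-UAS-bla HEK293 cells, 18 hr compound exposure at 37C. LiveBLAzer B/G substrate, 2 hr RT, fluorescence read.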

[5] = qHTS assay to identify small molecule antagonists of the estrogen receptor alpha (ER-alpha) signaling pathway - cell viability counter screen (AID 743074; calls by dose curve;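 further: HEK293 cells carrying ER-alpha-UAS-bla reporter stimulated with 17beta-estradiol; nearly all actives have a fitted effect of over 45% in size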)
[6] = target: Estrogen receptor (Homo sapiens) (UniProt P03372); test: qHTS assay to identify small molecule agonists of the estrogen receptor alpha (ER-alpha) signaling pathway using the BG1 cell line (AID 743079); details: BG1Luc4E2 cells, ERE-luciferase agonist, 22 h; activation: at 70.3 µM (top of the series); further: nearly all actives have a fitted effect of over 20% in size
[7] = qHTS assay to identify small molecule antagonists of the estrogen receptor alpha (ER-alpha) signaling pathway using the BG1 cell line (AID 743080; calls by dose curve;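 further: BG1 cells stimulated with 17beta-estradiol alongside compound; nearly all actives have a fitted effect of over 25% in size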)
Outline: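 BG1Luc4E2, endogenous ER-alpha, 4xERE-luc; 5 d charcoal-stripped FBS, phenol red free; 24 h plating; cpd + 17beta-estradiol 21.5 h, 37 C/5% CO2; CellTiter-Fluor viability 30 min, then ONE-Glo luciferase 30 min RT.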

[8] = target: Aromatase (Homo sapiens) (UniProt P11511); test: qHTS assay to identify aromatase inhibitors (AID 743083); further: nearly all actives have a fitted effect of over 55% in size
[9] = qHTS assay to identify aromatase inhibitors - cell viability counter screen (AID 743084);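 further: cells stimulated with testosterone during compound exposure; nearly all actives have a fitted effect of over 55% in size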
[10] = qHTS assay to identify small molecule antagonists of the estrogen receptor alpha (ER-alpha) signaling pathway using the BG1 cell line - cell viability counter screen (AID 743081);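 further: compound given together with 17beta-estradiol as the ER stimulus; nearly all actives have a fitted effect of over 45% in size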
Potency means the concentration at half of the fitted maximal effect.

Estrogen receptor (Homo sapiens), sequence (P03372 whole entry, looked up): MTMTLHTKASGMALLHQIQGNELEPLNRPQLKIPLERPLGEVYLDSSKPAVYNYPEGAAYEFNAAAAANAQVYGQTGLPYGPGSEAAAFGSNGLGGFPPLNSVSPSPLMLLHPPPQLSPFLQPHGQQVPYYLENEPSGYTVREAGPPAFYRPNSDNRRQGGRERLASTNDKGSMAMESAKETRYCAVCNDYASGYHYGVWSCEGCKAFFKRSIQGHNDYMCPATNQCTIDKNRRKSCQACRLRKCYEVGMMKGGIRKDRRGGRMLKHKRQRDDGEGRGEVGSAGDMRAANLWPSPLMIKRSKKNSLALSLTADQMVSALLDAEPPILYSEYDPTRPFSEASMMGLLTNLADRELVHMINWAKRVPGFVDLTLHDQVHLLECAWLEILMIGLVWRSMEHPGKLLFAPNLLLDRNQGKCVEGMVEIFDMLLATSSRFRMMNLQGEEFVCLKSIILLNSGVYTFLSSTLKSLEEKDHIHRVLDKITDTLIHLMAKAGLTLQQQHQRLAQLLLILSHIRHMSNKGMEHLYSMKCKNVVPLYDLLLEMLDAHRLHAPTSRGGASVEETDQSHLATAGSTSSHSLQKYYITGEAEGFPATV
Aromatase (Homo sapiens), sequence (P11511 whole entry, looked up): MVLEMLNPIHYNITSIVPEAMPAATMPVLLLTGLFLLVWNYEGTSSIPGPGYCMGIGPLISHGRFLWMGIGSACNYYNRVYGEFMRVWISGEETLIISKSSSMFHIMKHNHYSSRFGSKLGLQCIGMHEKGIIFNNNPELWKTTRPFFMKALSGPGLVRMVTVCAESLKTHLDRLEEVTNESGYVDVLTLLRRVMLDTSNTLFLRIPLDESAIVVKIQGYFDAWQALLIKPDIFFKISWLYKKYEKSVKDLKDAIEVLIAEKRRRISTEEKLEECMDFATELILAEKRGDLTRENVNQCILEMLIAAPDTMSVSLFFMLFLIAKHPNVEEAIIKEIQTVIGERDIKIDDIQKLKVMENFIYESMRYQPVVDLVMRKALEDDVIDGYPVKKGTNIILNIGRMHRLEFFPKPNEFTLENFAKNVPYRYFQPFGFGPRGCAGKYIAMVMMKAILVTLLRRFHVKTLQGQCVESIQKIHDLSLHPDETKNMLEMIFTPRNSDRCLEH

Row | SMILES | Potency [1] | Potency [2] | Potency [3] | Potency [4] | Potency [5] | Potency [6] | Potency [7] | Potency [8] | Potency [9] | Potency [10]
1 | CCC(OC(C)=O)C(CC(C)NC)(c1ccccc1)c1ccccc1 (stereo not drawn) | 19.5 µM (active) | inactive | – | – | – | – | – | – | – | –
2 | CC1=C2C[C@H]3[C@@H](CC=C4C[C@@H](O)CC[C@@]43C)[C@@H]2CC[C@]12O[C@@H]1C[C@H](C)CN[C@H]1[C@H]2C | – | inactive | inactive | inactive | inactive | inactive | inactive | inactive | – | –
3 | CCO/N=C(\CC)C1=C(O)CC(c2c(C)cc(C)cc2C)CC1=O (stereo not drawn) | – | inactive | inactive | – | inactive | inactive | inactive | inactive | inactive | –
4 | [O]=[Cr](=[O])([OH])[O][Cr](=[O])(=[O])[OH] | – | inactive | inactive | inactive | inactive | inactive | inactive | 13.3 µM (active) and 2.46 µM (active) and 2.43 µM (active) | inactive | inactive
5 | Fc1ccc(C(OCCN2CCN(CCCc3ccccc3)CC2)c2ccc(F)cc2)cc1 | 7.5 µM (active) | inactive | – | – | 15.1 µM (active) | – | – | 18.8 µM (active) | 26.6 µM (active) | 21.1 µM (active)
6 | Oc1cc(Cl)cc(Cl)c1 | – | inactive | inactive | – | inactive | inactive | inactive | – | inactive | inactive
7 | CCCCCCCc1ccc(O)cc1 | – | inactive | inactive | inactive | inactive | 24.3 µM (active) | inactive | – | – | inactive
8 | CC(=O)C(Cl)C(=O)N(C)C (stereo not drawn) | – | inactive | inactive | inactive | inactive | inactive | inactive | inactive | inactive | inactive
9 | O.O.O.O=C([O-])[C@H]([O-])[C@@H]([O-])C(=O)[O-].O=C([O-])[C@H]([O-])[C@@H]([O-])C(=O)[O-].[K+].[K+].[Sb+3].[Sb+3] | – | inactive | inactive | 17.5 µM [inhibitor] (active) | inactive | – | – | – | inactive | –
10 | C[C@H]1[C@H](c2ccc(Cl)cc2)SC(=O)N1C(=O)NC1CCCCC1 | 61.1 µM (active) | inactive | – | – | inactive | – | 61.1 µM (active) | – | inactive | inactive
11 | CC1(C)C(C=C(Cl)Cl)C1C(=O)OC(C#N)c1ccc(F)c(Oc2ccccc2)c1 (stereo not drawn) | – | inactive | inactive | inactive | inactive | inactive | inactive | – | inactive | inactive
12 | O=[N+]([O-])c1cc(C(F)(F)F)c(Cl)c([N+](=O)[O-])c1Nc1ncc(C(F)(F)F)cc1Cl | 2.17 µM (active) | 49 µM [inconclusive] (active) | – | – | 49 µM (active) | – | – | 2.73 µM (active) | 21.7 µM (active) | 68.6 µM (active)
13 | O=C(O)CCCCCCNC1c2ccccc2CCc2ccccc21 | – | inactive | 23.7 µM (active) | inactive | – | inactive | inactive | – | inactive | inactive
14 | Cc1c([N+](=O)[O-])c(C)c([N+](=O)[O-])c(C(C)(C)C)c1[N+](=O)[O-] | – | inactive | inactive | – | inactive | inactive | inactive | – | inactive | inactive
15 | CCN(CC)C(=S)S | – | inactive | inactive | inactive | inactive | inactive | – | – | 8.71 µM (active) and 7.65 µM (active) and 4.86 µM (active) | inactive
16 | COC(=O)N(OC)c1ccccc1COc1ccn(-c2ccc(Cl)cc2)n1 | 0.137 µM (active) | 0.275 µM [inconclusive] (active) | – | – | – | – | 0.77 µM (active) | 61.1 µM (active) | – | –
17 | CCN1CCC2(CC1)COc1cc3c(cc12)N(C(=O)c1ccc(-c2ccc(-c4nnc(C)o4)cc2C)cc1)CC3 | 2.52 µM (active) | inactive | – | – | 50.7 µM (active) | – | – | 28.3 µM (active) | 39.9 µM (active) | –
18 | CCOP(=S)(OCC)Oc1cc(C)nc(N(CC)CC)n1 | – | inactive | inactive | – | – | – | 34.4 µM (active) | – | inactive | inactive
19 | CC(C)=CC1C(C(=O)OC(C#N)c2cccc(Oc3ccccc3)c2)C1(C)C (stereo not drawn) | – | – | inactive | – | – | – | – | inactive | inactive | inactive
20 | CSC(=O)c1c(C(F)F)nc(C(F)(F)F)c(C(=O)SC)c1CC(C)C | – | inactive | – | – | inactive | inactive | inactive | 68.2 µM (active) | inactive | inactive
21 | COc1ccc2[nH]cc(CCN(C(C)C)C(C)C)c2c1 | – | – | inactive | – | inactive | – | – | inactive | inactive | inactive
22 | [O-][Cl+3]([O-])([O-])O | – | – | – | – | inactive | – | – | inactive | inactive | inactive
23 | COc1ccc(Cc2nccc3cc(OC)c(OC)cc23)cc1OC | – | – | inactive | – | inactive | – | – | inactive | inactive | inactive
24 | CN | – | – | inactive | – | inactive | – | – | inactive | inactive | inactive
25 | O=[N+]([O-])c1cccc2cccc([N+](=O)[O-])c12 | – | – | inactive | – | inactive | – | – | – | inactive | inactive
